# Among all 39,000 compounds or so, about 3,300 (8.5%) were called active. This is one part of a sample in which actives are shown more often than they occur.
# Tested on: HepG2
# Assay: cytotoxicity call (relative viability < 0.9)
# Settings: 10 µM
row,SMILES,cytotoxicity call
1,C[C@@H]1CCCCO[C@H](CN(C)CC2CCCCC2)[C@H](C)CN([C@@H](C)CO)C(=O)c2cc(NC(=O)Nc3ccccc3)ccc2O1,active
2,COCC(=O)Nc1ccc2c(c1)C(=O)N(C)C[C@H](OC)[C@H](C)CN(C(=O)Cc1cccnc1)[C@@H](C)CO2,inactive
3,C[C@H]1CCCCO[C@@H](CN(C)C(=O)Nc2ccc(C(F)(F)F)cc2)[C@@H](C)CN([C@@H](C)CO)C(=O)c2cc(NC(=O)CCC(F)(F)F)ccc2O1,inactive
4,Cn1c(O)cc(=O)n(C)c1=O,inactive
5,COc1ccc(S(=O)(=O)Nc2ccc3c(c2)C(=O)N([C@@H](C)CO)C[C@H](C)[C@H](CN(C)Cc2ccc(Cl)c(Cl)c2)OCCCC[C@@H](C)O3)cc1,active
6,Cc1noc(C)c1NC(=O)Nc1ccc2c(c1)C(=O)N([C@@H](C)CO)C[C@@H](C)[C@@H](CN(C)Cc1ccc3c(c1)OCO3)OCCCC[C@@H](C)O2,inactive
7,C[C@H]1CN([C@@H](C)CO)C(=O)c2cc(C#CCc3ccccc3)cnc2O[C@@H]1CN(C)CC1CCOCC1,inactive
8,Cc1ccc(CSc2ncc(C(F)(F)F)cc2Cl)cc1,inactive
9,O=C(C[C@@H]1CC[C@@H]2[C@H](COC[C@H](O)CN2S(=O)(=O)c2ccc(F)cc2)O1)NCc1ccc(Cl)c(Cl)c1,inactive
10,C[C@@H]1CCCCO[C@H](CN(C)Cc2ccc(Cl)c(Cl)c2)[C@H](C)CN([C@@H](C)CO)C(=O)c2cc(NS(=O)(=O)c3ccccc3)ccc2O1,inactive
11,C=CCC[C@@H](Cc1ccc(F)cc1)C(=O)OC[C@H](Cc1c[nH]c2ccccc12)NC(=O)[C@@H](CC=C)CC(=O)N(CCO)Cc1ccccc1,inactive
12,Cc1cccc(S(=O)(=O)N2C[C@@H](O)COC[C@@H]3O[C@@H](CC(=O)NCCCN4CCOCC4)CC[C@H]32)c1,inactive
13,C[C@H](CO)N1C[C@H](C)[C@H](CN(C)S(C)(=O)=O)Oc2cc(-c3ccc(F)cc3)ccc2S1(=O)=O,inactive
14,COCCOC(=O)N1C(=O)[C@@]2(c3cc(C#Cc4ccc(OC)cc4)ccc31)[C@H](c1ccc(OCCO)cc1)N1[C@H](c3ccccc3)[C@H](c3ccccc3)OC(=O)[C@H]1[C@@H]2C(=O)NC[C@H](O)c1ccccc1,inactive
15,Cc1cc(O)cc(C)c1Cl [listing 1 of 2 here],inactive
16,C[C@@H]1CCCCO[C@H](CN(C)Cc2ccc(C(F)(F)F)cc2)[C@H](C)CN([C@H](C)CO)C(=O)c2cc(N(C)C)ccc2O1,active
17,O=C(C[C@@H]1C[C@H]2c3cc(NC(=O)c4ccc5c(c4)OCO5)ccc3O[C@H]2[C@H](CO)O1)NCc1ccc(Oc2ccccc2)cc1,inactive
18,FC(F)(F)c1ccc(CSc2c[nH]c3ccccc23)cc1,inactive
19,C[C@H](CO)N1C[C@H](C)[C@@H](CN(C)C(=O)Nc2ccc(C(F)(F)F)cc2)OCCCC[C@H](C)Oc2ccc(N(C)C)cc2C1=O,inactive
20,C[C@H](CO)N1C[C@H](C)[C@@H](CN(C)Cc2ccc(Cl)c(Cl)c2)Oc2c(NS(=O)(=O)c3ccccc3)cccc2C1=O,active
21,CC(C)(C)CC(C)(C)c1cc(Cc2cc(C(C)(C)CC(C)(C)C)cc(-n3nc4ccccc4n3)c2O)c(O)c(-n2nc3ccccc3n2)c1 [listing 1 of 2 here],inactive
22,COc1ccc(C(=O)NCC#N)cc1,inactive
23,C[C@@H]1CN([C@H](C)CO)C(=O)c2cc(NS(=O)(=O)c3ccccc3)ccc2O[C@@H](C)CCCCO[C@@H]1CN(C)S(C)(=O)=O,inactive
24,C[C@@H]1CN([C@H](C)CO)C(=O)c2cc(NS(=O)(=O)c3ccc(F)cc3)ccc2O[C@@H](C)CCCCO[C@H]1CN(C)C(=O)Nc1ccc(F)cc1,inactive
25,O=C(Nc1cccc(C(F)(F)F)c1)c1ccc2ccccc2c1,active
26,C[C@@H]1CN([C@@H](C)CO)C(=O)c2cc(NS(=O)(=O)c3ccc(F)cc3)ccc2O[C@@H](C)CCCCO[C@H]1CN(C)C(=O)Nc1cccc2ccccc12,inactive

row,SMILES,cytotoxicity call
1,C[C@H]1CN([C@@H](C)CO)C(=O)Cc2cc(NC(=O)NC3CCCCC3)ccc2O[C@H]1CN(C)Cc1ccc(C(=O)Nc2ccccc2N)cc1,active
2,COc1ccc(S(=O)(=O)N(C)C[C@H]2Oc3c(NS(=O)(=O)c4cn(C)cn4)cccc3C(=O)N([C@@H](C)CO)C[C@@H]2C)cc1,inactive
3,COc1ccc(CNC(=O)N(C)C[C@@H]2OCc3ccccc3-c3c(n(C)c4ccccc34)C(=O)N([C@@H](C)CO)C[C@H]2C)cc1,inactive
4,COc1ccc(-c2coc3cc(O)ccc3c2=O)c(OC)c1OC,inactive
5,C[C@@H]1CN([C@@H](C)CO)C(=O)Cc2cc(NC(=O)Nc3cccc4ccccc34)ccc2O[C@@H]1CN(C)S(=O)(=O)c1cccs1,active
6,O=C1O[C@H](c2ccccc2)[C@H](c2ccccc2)N2[C@H]1[C@@H](C(=O)N1CCCCCCC1)[C@]1(C(=O)Nc3ccc(C#CC4=CCCCC4)cc31)[C@H]2c1ccccc1OCCO,inactive
7,Cc1ccc(S(=O)(=O)Nc2ccc3c(c2)C(=O)N([C@H](C)CO)C[C@@H](C)[C@@H](CN(C)C(=O)Cc2ccccc2)OCCCC[C@H](C)O3)cc1,inactive
8,C[C@H](CO)N1C[C@H](C)[C@@H](CN(C)C(=O)Nc2cccc3ccccc23)OCCCC[C@H](C)Oc2ccc(NS(=O)(=O)c3ccc(F)cc3)cc2C1=O,inactive
9,COCc1cn(CC[C@H]2CC[C@@H](NC(=O)CCN3CCCCC3)[C@@H](CO)O2)nn1,inactive
10,COc1ccc(NC(=O)N(C)C[C@H]2Oc3ccc(NC(=O)CCCCCC(=O)Nc4ccccc4N)cc3C(=O)N([C@@H](C)CO)C[C@H]2C)cc1,inactive
11,C[C@H](CO)N1C[C@H](C)[C@@H](CN(C)C(=O)Nc2ccc(C(F)(F)F)cc2)OCCCC[C@H](C)Oc2ccc(NC(=O)NC3CCCCC3)cc2C1=O,inactive
12,CN1CCc2nc(C(=O)N[C@@H]3C[C@@H](C(=O)N(C)C)CC[C@@H]3NC(=O)C(=O)Nc3ccc(Cl)cn3)sc2C1,inactive
13,c1ccc(-c2cc(-c3ccccc3)n(-c3ccccc3)n2)cc1,inactive
14,CCC(=O)Nc1ccc2c(c1)OC[C@@H](C)N(C(=O)CN1CCOCC1)C[C@@H](C)[C@H](OC)CN(C)C2=O,inactive
15,C[C@H](CO)N1C[C@H](C)[C@@H](CN(C)Cc2ccc(Cl)c(Cl)c2)Oc2ccc(NC(=O)Cc3ccccc3)cc2CC1=O,inactive
16,N#CCOc1cccc2ccccc12,inactive
17,Cc1ccc(S(=O)(=O)Nc2ccc3c(c2)C(=O)N([C@H](C)CO)C[C@H](C)[C@@H](CN(C)S(=O)(=O)c2ccc(C)cc2)OCCCC[C@H](C)O3)cc1,inactive
18,C[C@@H]1CN([C@@H](C)CO)C(=O)c2cc(NC(=O)NC3CCCCC3)ccc2O[C@@H](C)CCCCO[C@H]1CN(C)Cc1ccccc1,inactive
19,C[C@H]1CN([C@@H](C)CO)C(=O)Cc2cc(NC(=O)Cc3cn(C)c4ccccc34)ccc2O[C@@H]1CN(C)S(C)(=O)=O,inactive
20,Cc1cc(O)cc(C)c1Cl [listing 2 of 2 here],active
21,COc1ccc(NC(=O)Nc2ccc3c(c2)C(=O)N([C@H](C)CO)C[C@@H](C)[C@@H](CN(C)S(=O)(=O)c2ccc(F)cc2)OCCCC[C@H](C)O3)cc1,inactive
22,COC(=O)[C@H](Cc1ccccc1)N1C[C@](C)(OC(C)C)O[C@@H](CCn2cc(COc3ccccc3/C=C(C)/C=C/C(=O)NO)nn2)[C@@H]1/C=C/C1CC1,inactive
23,C[C@H]1CN([C@@H](C)CO)C(=O)c2cccc(NC(=O)Nc3ccc(F)cc3)c2O[C@H]1CN(C)Cc1ccc(C(F)(F)F)cc1,inactive
24,C[C@H](CO)N1C[C@H](C)[C@@H](CN(C)C(=O)Nc2ccc(N3CCCCC3)cc2)OCc2cnnn2CCCC1=O,inactive
25,CC(C)(C)CC(C)(C)c1cc(Cc2cc(C(C)(C)CC(C)(C)C)cc(-n3nc4ccccc4n3)c2O)c(O)c(-n2nc3ccccc3n2)c1 [listing 2 of 2 here],inactive
26,Cc1ccc(S(=O)(=O)N(C)C[C@H]2Oc3c(NC(=O)NC(C)C)cccc3C(=O)N([C@@H](C)CO)C[C@@H]2C)cc1,inactive

row,SMILES,cytotoxicity call
1,C[C@@H]1CN([C@H](C)CO)C(=O)c2cc(NC(=O)Nc3ccc(F)cc3)ccc2O[C@@H]1CN(C)Cc1ccc(Cl)c(Cl)c1,inactive
2,CO[C@@H]1CN(C)C(=O)c2ccc(NS(C)(=O)=O)cc2OC[C@@H](C)N(C(=O)CN(C)C)C[C@@H]1C,inactive
3,Nc1nnc(SC[C@@H](O)CO)s1,inactive
4,CC(C)NC(=O)N(C)C[C@H]1OCc2cn(nn2)CCCC(=O)N([C@@H](C)CO)C[C@@H]1C,inactive
5,C[C@@H]1CN([C@@H](C)CO)C(=O)c2cc(NC(=O)Nc3ccc(C(F)(F)F)cc3)ccc2O[C@H]1CN(C)Cc1ccc(Cl)c(Cl)c1,inactive
6,Cc1noc(C)c1S(=O)(=O)N(C)C[C@@H]1OCCCC[C@@H](C)Oc2ccc(NC(=O)Nc3ccccc3)cc2C(=O)N([C@H](C)CO)C[C@H]1C,inactive
7,CCCCCCc1ccc(O)cc1O [listing 1 of 2 here],active
8,C[C@H]1CN([C@@H](C)CO)C(=O)c2cc(NS(=O)(=O)c3cccs3)ccc2O[C@H]1CN(C)S(C)(=O)=O,inactive
9,C[C@@H]1CN([C@@H](C)CO)C(=O)c2cc(NC(=O)NC3CCCCC3)ccc2O[C@@H](C)CCCCO[C@@H]1CN(C)Cc1ccncc1,inactive
10,C[C@@H]1CCCCO[C@@H](CN(C)Cc2ccc(Cl)c(Cl)c2)[C@@H](C)CN([C@@H](C)CO)C(=O)c2cc(NS(=O)(=O)c3cccs3)ccc2O1,active
11,Cc1ccc(S(=O)(=O)Nc2ccc3c(c2)C(=O)N([C@@H](C)CO)C[C@@H](C)[C@H](CN(C)C(=O)NC2CCCCC2)OCCCC[C@@H](C)O3)cc1,active
12,CC[C@@]1(O)C(=O)OCc2c1cc1n(c2=O)Cc2c-1nc1cc(F)c(C)c3c1c2[C@@H](N)CC3,active
13,O=[N+]([O-])c1ccc(Oc2ccc(-c3ccccc3)cc2)cc1,active
14,CCCCCCc1ccc(O)cc1O [listing 2 of 2 here],inactive
15,CC(C)NC(=O)Nc1ccc2c(c1)C(=O)N([C@H](C)CO)C[C@@H](C)[C@H](CN(C)S(=O)(=O)c1ccccc1)O2,inactive
16,C[C@H]1CN([C@@H](C)CO)C(=O)c2cc(NS(=O)(=O)c3ccc(F)cc3)ccc2O[C@@H]1CN(C)C(=O)Nc1ccc(C(F)(F)F)cc1,inactive
17,O=C(NCC1(c2nc(-c3ccccc3)cs2)CCOCC1)c1cccc(-c2noc(C(F)(F)F)n2)c1,inactive
18,CO[C@@H]1CN(C)C(=O)c2cc(NC(=O)NC3CCCCC3)ccc2OC[C@@H](C)N(CCc2ccccc2)C[C@@H]1C,inactive
19,C[C@@H]1CCCCO[C@@H](CN(C)C(=O)C2CCCCC2)[C@@H](C)CN([C@@H](C)CO)C(=O)c2cc(NC(=O)Nc3ccc(F)cc3)ccc2O1,inactive
20,COc1ccc(S(=O)(=O)N(C)C[C@@H]2OCCCC[C@H](C)Oc3ccc(NC(=O)NC4CCCCC4)cc3C(=O)N([C@H](C)CO)C[C@H]2C)cc1,inactive
21,COc1ccc([Si](C)(C)[C@@H]2[C@@H](CC(=O)N3Cc4ccccc4C[C@H]3CO)O[C@]3(C(=O)N(Cc4cccc(N5C(=O)c6cccc7cccc5c67)c4)c4ccccc43)[C@H]2C)cc1,inactive
22,CNC(=O)[C@@H](c1ccccc1)N1CCc2cc(OC)c(OC)cc2[C@@H]1CCc1ccc(C(F)(F)F)cc1,inactive
23,C[C@H]1CN([C@@H](C)CO)C(=O)c2cccc(NC(=O)Nc3ccccc3)c2O[C@@H]1CN(C)Cc1ccc(Oc2ccccc2)cc1,inactive
24,CCOC(=O)CSc1nnc2c3sc4nc(N5CCOCC5)c5c(c4c3ncn12)CC(C)(C)OC5,active
25,COc1ccc(S(=O)(=O)Nc2ccc3c(c2)C(=O)N([C@H](C)CO)C[C@@H](C)[C@H](CN(C)Cc2ccccc2)OCCCC[C@@H](C)O3)cc1,inactive
